This passage reports growth results from PubChem BioAssay (NCI).

This is part of a sample that, as a whole, favours compounds with a hit. Of some 83,000 tested, about 20% had one in any assay.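 A percent growth of 40 corresponds to 60% growth inhibition; 0 means no net growth; -100 means all cells died. Active threshold: below 10.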 Values without a mark were called inactive. Active and inactive are the calls of the source.

Holding throughout (test): NCI-60 one-dose screen, 48 h (100 = growth as untreated, 0 = no growth, -100 = all killed)
In one assay the test system is BT-549 breast. To be noted: 10 µM unless noted.
The next assay deals with SW-620 colon. To be noted: 10 µM unless noted.
The next assay deals with MCF7 breast. As to conditions: 10 µM.
The test system of the next assay is HCT-116 colon. As to conditions: 10 µM unless noted.
For the next assay, the system named is KM12 colon. As to conditions: 10 µM unless noted.
Another assay deals with MDA-MB-435 melanoma. As to conditions: 10 µM unless noted.
Another assay relates to HCC-2998 colon. To be noted: 10 µM unless noted.

Regarding `O=C1C(=O)c2c(ccc3ccccc23)-c2ccccc21`, the growth with BT-549 breast was -72.6% (active); with SW-620 colon it was -73% (active); in the assay with MCF7 breast it was -47.6% (active); in the assay with HCT-116 colon, -53.8% (active); with KM12 colon it was 18.4%.
For `O=c1oc2ccc(-c3ccc(F)cc3F)cc2c(=O)n1-c1ccc(Cl)c(C(F)(F)F)c1`, the growth in the assay on MDA-MB-435 melanoma was 7.88% (active); in the assay with SW-620 colon it was 14.6%; in the assay on MCF7 breast it was 7.27% (active); in the assay on HCT-116 colon, 6.47% (active); with HCC-2998 colon, 25.6%; in the assay with KM12 colon, 3.84% (active).
On to `CCN(CC)CCCNc1ccnc2cc3ccccc3cc12`, for which the growth in the assay on BT-549 breast is 94.2%; with MCF7 breast, 81.7%; in the assay with HCT-116 colon it was 60.1%; in the assay on HCC-2998 colon it was 78.7%; in the assay on KM12 colon, 80.8%.
`O=c1oc2ccc(Br)cc2c(=O)n1-c1ccc(I)cc1F`: the growth in the assay on MDA-MB-435 melanoma was -1.76% (active); in the assay with SW-620 colon, 10%; in the assay with MCF7 breast, 1.41% (active); in the assay on HCT-116 colon, 0.0693% (active); in the assay with HCC-2998 colon, 18.3%; with KM12 colon it was -18% (active).
On to `O=C(Nc1ccc(F)cc1F)c1cc(Br)ccc1O`, for which the growth was 0.167% (active) in the assay with MDA-MB-435 melanoma; 13.1% in the assay with SW-620 colon; -1.09% (active) with MCF7 breast; 1.66% (active) in the assay with HCT-116 colon; 13.5% with HCC-2998 colon; -0.56% (active) with KM12 colon.
Consider `COc1cc(/C=C/C(=O)c2c(C)nc3ccccc3c2/C=C/c2ccccc2)cc(OC)c1OC`, for which the growth in the assay with BT-549 breast is 6.8% (active); with SW-620 colon, 0.233% (active); with MCF7 breast it was 13.7%; in the assay on HCT-116 colon, -81.8% (active); in the assay on HCC-2998 colon, 6.52% (active); in the assay on KM12 colon, -5.07% (active).
Regarding `O=NN(Cc1cccnc1)C(=O)NC1CCCCC1`, the growth was 112% with BT-549 breast; 107% in the assay on SW-620 colon; 92.9% in the assay with MCF7 breast; 104% with HCT-116 colon; 107% in the assay on HCC-2998 colon; 109% in the assay with KM12 colon.
Consider `O=C1c2ccccc2C(=O)c2c1ccc1[nH]c(CCl)nc21`, for which the growth in the assay with MDA-MB-435 melanoma was 28.6%; in the assay with SW-620 colon, -23.7% (active); with MCF7 breast, 6.47% (active); in the assay with HCT-116 colon it was -6.49% (active); in the assay on HCC-2998 colon, 65.5%; in the assay on KM12 colon it was 22.9%.
On to `O=c1oc2ccc(F)cc2c(=O)n1-c1ccc(F)cc1F`, for which the growth with MDA-MB-435 melanoma is 11.7%; in the assay on SW-620 colon, 31.7%; in the assay on MCF7 breast, 24.8%; in the assay with HCT-116 colon it was 24.4%; in the assay with HCC-2998 colon it was 22.8%; with KM12 colon, 12.6%.
Turning to `Nc1ccc(-n2c(=O)oc3ccc(Cl)cc3c2=O)c(Cl)c1`, the growth in the assay with MDA-MB-435 melanoma is -5.78% (active); in the assay with SW-620 colon it was 5.14% (active); with MCF7 breast, 4.1% (active); with HCT-116 colon, -4.7% (active); in the assay on HCC-2998 colon, 10.2%; with KM12 colon, -33.7% (active).
For `COc1nc2c(c(=O)n1C)N=C1c3ccccc3C(=O)C1C(c1ccccc1)N2` (stereo not drawn), the growth is 81.1% with BT-549 breast; 88.4% with SW-620 colon; 88.2% in the assay on MCF7 breast; 89.9% with HCT-116 colon; 79.3% in the assay with KM12 colon.
For `CC(C)CCNCC(O)Cn1c2ccccc2c2ccccc21` (stereo not drawn) the same measures were 84.3%, 12.5%, 8.76% (active), 4% (active) and 15.7%.
Take `O=C(COc1cc(O)c2c(=O)cc(-c3ccccc3)oc2c1)Nc1ccccc1C(F)(F)F`: the growth was 78% in the assay on MDA-MB-435 melanoma; 21.8% in the assay on SW-620 colon; 49.8% in the assay on MCF7 breast; 5.84% (active) with HCT-116 colon; 90% with HCC-2998 colon; 68.5% with KM12 colon.
For `O=C(/C=C/c1cccc(Cl)c1)OCc1ccc2cc1OCC#C/C=C\C#CCO2`, the growth in the assay with BT-549 breast is 102%; with SW-620 colon, 108%; in the assay with HCT-116 colon, 89%; in the assay with HCC-2998 colon, 107%; in the assay on KM12 colon, 104%.
Turning to `CN1CCN(Cc2ccc(C(=O)Nc3cncc(C#Cc4cnc(N)c5ccccc45)c3)cc2C(F)(F)F)CC1`, the growth is 72% with BT-549 breast; -66.3% (active) in the assay on SW-620 colon; -68.3% (active) in the assay with MCF7 breast; -84.5% (active) in the assay on HCT-116 colon; -52.6% (active) with HCC-2998 colon; -70.4% (active) with KM12 colon.
Consider `CCCCCCC(O)(c1ccc(F)cc1)C(CN1CCOCC1)c1ccccc1` (stereo not drawn), for which the growth with BT-549 breast was 61.9%; in the assay with SW-620 colon, 26.3%; with MCF7 breast, 20.4%; in the assay on HCT-116 colon, 18.5%; in the assay on HCC-2998 colon, 23.3%; in the assay with KM12 colon, 29%.
In the case of `O=C(Nc1ccc(Cl)cc1F)c1cc(I)ccc1O`, the growth with MDA-MB-435 melanoma was 18.5%; with SW-620 colon, 27.4%; with MCF7 breast it was 47%; with HCT-116 colon, 21.2%; in the assay on HCC-2998 colon, 81.6%; in the assay with KM12 colon, 62%.
Consider `COc1cc(/C(C#N)=C/c2nc3c(N4CCOCC4)nc(Cl)nc3n2C)cc(OC)c1OC`, for which the growth in the assay on BT-549 breast was 20.7%; in the assay with SW-620 colon, 19.8%; in the assay with MCF7 breast it was 6.74% (active); in the assay with HCT-116 colon, 4.75% (active); with KM12 colon, 1.09% (active).
For `COc1cc(C(C)n2cc(-c3ccccc3)nn2)ccc1OC1CCCC1` (stereo not drawn) the same measures were 69.1%, 74.7%, 48.1%, 52.3% and 71.8%.
Take `CCOc1cc(Cl)c(C(C)NC(=O)c2cccc(OC)c2)cc1OCC` (stereo not drawn): the growth was -27.7% (active) with BT-549 breast; -50.9% (active) in the assay on SW-620 colon; 3.38% (active) in the assay with MCF7 breast; -57.5% (active) in the assay with HCT-116 colon; -85.1% (active) with HCC-2998 colon; 0.624% (active) in the assay on KM12 colon.
